# Values joined by “and” are separate entries in the source; they are usually repeats but may differ in a detail not shown here. Equal entries are not always repeated. Results filed as inconclusive are left out. Where a call stands in place of a potency, no number is given. Active and inactive are the calls of the source. Unless noted, the call rests on the fitted dose curve; in most records, active means well fitted curve in the direction sought with a large enough effect in the repeat runs; inconclusive means weak or mixed curves; inactive means no such curve, though single readings can be large; an effect the other way counts as inactive or inconclusive.
# What was measured:
# [1] = qHTS assay to identify small molecule antagonists of the estrogen receptor alpha (ER-alpha) signaling pathway using the BG1 cell line in the presence of 0.1 nM 17-beta-estradiol - cell viability counter screen (AID 1259241); further: nearly all actives have a fitted effect of over 40% in size; further: potency means the concentration at half of the fitted maximal effect
# Method in brief: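 Measures cytotoxicity alongside the ER-alpha antagonist readout: VM7Luc4E2 cells, charcoal-stripped serum, 0.1 nM 17beta-estradiol final, 22 hr compound incubation at 37C, CellTiter-Fluor fluorescence.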
# [2] = qHTS assay to identify small molecule antagonists of the androgen receptor (AR) signaling pathway using the MDA cell line in the presence of 0.5 nM R1881 - cell viability counter screen (AID 1259242); further: nearly all actives have a fitted effect of over 45% in size; further: potency means the concentration at half of the fitted maximal effect
# Method in brief: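 Concentration-response screen of compounds for toxicity in MDA-kb2 reporter cells: 16 hr at 37C with 0.5 nM R1881, endpoint live-cell protease fluorescence measured in the reporter wells.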
# [3] = molecular target: Androgen receptor (Homo sapiens) (UniProt P10275); assay: qHTS assay to identify small molecule antagonists of the androgen receptor (AR) signaling pathway using the MDA cell line in the presence of 0.5 nM R1881 (AID 1259243); further: nearly all actives have a fitted effect of over 50% in size; further: potency means the concentration at half of the fitted maximal effect
# Chain of Androgen receptor (Homo sapiens) (P10275 whole entry, looked up): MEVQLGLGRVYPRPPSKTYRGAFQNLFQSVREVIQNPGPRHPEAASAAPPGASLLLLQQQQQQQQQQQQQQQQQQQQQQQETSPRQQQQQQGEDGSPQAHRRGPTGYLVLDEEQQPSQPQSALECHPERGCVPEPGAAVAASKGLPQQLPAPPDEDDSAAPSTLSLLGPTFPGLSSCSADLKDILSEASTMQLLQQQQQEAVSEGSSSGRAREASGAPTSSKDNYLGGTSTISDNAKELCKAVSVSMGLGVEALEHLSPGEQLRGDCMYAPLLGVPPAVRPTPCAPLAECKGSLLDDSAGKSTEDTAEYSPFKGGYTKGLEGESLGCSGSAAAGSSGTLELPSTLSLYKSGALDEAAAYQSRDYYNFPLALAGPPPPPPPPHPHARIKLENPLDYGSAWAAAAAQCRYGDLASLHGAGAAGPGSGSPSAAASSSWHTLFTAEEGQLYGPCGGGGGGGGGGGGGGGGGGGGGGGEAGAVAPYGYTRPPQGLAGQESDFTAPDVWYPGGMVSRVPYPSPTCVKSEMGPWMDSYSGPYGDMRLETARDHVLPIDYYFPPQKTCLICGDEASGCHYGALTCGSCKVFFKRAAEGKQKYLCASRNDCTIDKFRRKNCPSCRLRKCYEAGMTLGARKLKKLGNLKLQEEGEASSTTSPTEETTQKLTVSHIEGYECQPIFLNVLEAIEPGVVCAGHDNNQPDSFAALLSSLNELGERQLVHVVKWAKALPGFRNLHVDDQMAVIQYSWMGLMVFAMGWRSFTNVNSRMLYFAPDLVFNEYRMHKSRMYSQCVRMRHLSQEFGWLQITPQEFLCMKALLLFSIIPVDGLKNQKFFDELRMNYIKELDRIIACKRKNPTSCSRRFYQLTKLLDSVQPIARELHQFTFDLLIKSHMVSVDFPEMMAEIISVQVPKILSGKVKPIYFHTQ
# Method in brief: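 With R1881 held at 0.5 nM (final), compound effects on MMTV-luciferase expression in MDA-kb2 cells were scored by luminescence after a 16 hr, 37C incubation.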
# [4] = molecular target: Estrogen receptor (Homo sapiens) (UniProt P03372); assay: qHTS assay to identify small molecule antagonists of the estrogen receptor alpha (ER-alpha) signaling pathway using the BG1 cell line in the presence of 0.1 nM 17-beta-estradiol (AID 1259244); further: nearly all actives have a fitted effect of over 50% in size; further: potency means the concentration at half of the fitted maximal effect
# Chain of Estrogen receptor (Homo sapiens) (P03372 whole entry, looked up): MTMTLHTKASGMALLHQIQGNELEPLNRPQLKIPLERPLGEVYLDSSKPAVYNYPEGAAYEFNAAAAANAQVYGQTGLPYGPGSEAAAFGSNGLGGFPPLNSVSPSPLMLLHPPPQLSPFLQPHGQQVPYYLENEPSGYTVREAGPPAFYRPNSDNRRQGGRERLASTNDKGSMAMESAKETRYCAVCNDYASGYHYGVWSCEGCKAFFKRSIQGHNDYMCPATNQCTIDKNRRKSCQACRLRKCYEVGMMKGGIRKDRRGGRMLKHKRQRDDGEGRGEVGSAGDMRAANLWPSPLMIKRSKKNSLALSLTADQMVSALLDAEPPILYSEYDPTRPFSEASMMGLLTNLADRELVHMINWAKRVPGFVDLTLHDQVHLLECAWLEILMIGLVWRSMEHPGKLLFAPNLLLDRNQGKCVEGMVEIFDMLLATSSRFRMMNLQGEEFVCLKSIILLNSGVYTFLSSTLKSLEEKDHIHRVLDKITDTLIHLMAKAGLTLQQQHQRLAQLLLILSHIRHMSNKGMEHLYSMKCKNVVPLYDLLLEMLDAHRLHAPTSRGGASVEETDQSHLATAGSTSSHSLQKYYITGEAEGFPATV
# Method in brief: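 Compounds were tested against 0.1 nM (final) 17beta-estradiol in VM7Luc4E2 cells, which express full-length ER-alpha and an ERE-luciferase reporter; luminescence was recorded following 22 h exposure.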
# [5] = qHTS assay to identify small molecule phospholipidosis (PLD) inducers (AID 1259344; active means well fitted curve in the direction sought with a large enough effect; an effect the other way counts as inactive or inconclusive)
# Method in brief: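 Read-out is LipidTOX Red fluorescence (ex 595/em 615) imaged in HepG2 cells after 24 h compound exposure at 37 C, with Hoechst nuclear counterstain (ex 352/em 461) allowing per-cell normalisation.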
# [6] = qHTS assay to identify small molecule agonists of the sonic hedgehog signaling (Shh) pathway - cell viability counter screen (AID 1259366); further: nearly all actives have a fitted effect of over 50% in size; further: potency means the concentration at half of the fitted maximal effect
# Method in brief: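 After a 4hr attachment at 37C, NIH/3T3 cells bearing an integrated Gli1-driven luciferase reporter were dosed with compounds. Treatment lasted 24hr, with the final hour including CellTiter-Fluor for a fluorescence viability measurement.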
# [7] = qHTS assay to identify small molecule antagonists of the sonic hedgehog signaling (Shh) pathway - cell viability counter screen (AID 1259367); further: nearly all actives have a fitted effect of over 55% in size; further: potency means the concentration at half of the fitted maximal effect
# Method in brief: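 Fluorescence read-out (CellTiter-Fluor, 1 hr at 37C) taken after 23 hr compound treatment of 3T3 Gli1-Luc cells stimulated with conditioned medium. Cells were seeded at 2,000 per well and pre-incubated 4 hr.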
# [8] = qHTS assay to identify small molecule agonists of the sonic hedgehog signaling (Shh) pathway (AID 1259368; calls by dose curve;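 further: NIH/3T3-derived 3T3Gli1-Luc cells carrying a stable Gli1-driven firefly luciferase reporter; series mostly up to about 92 µM; nearly all actives have a fitted effect of over 15% in size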)
# Method in brief: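 Hedgehog pathway agonism scored by increased firefly luciferase luminescence in 3T3Gli1-Luc cells treated 24 hr at 37 C; detection used a 30 min room-temperature reagent incubation.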
# [9] = qHTS assay to identify small molecule antagonists of the sonic hedgehog signaling (Shh) pathway (AID 1259369; calls by dose curve; further: nearly all actives have a fitted effect of over 45% in size; further: potency means the concentration at half of the fitted maximal effect)
# Method in brief: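 NIH/3T3 stable Gli1-Luc clone, 2,000 cells/well, 4hr settle; cpd + conditioned medium 24hr; Luc reagent 30min RT; luminescence.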
# [10] = qHTS assay to identify small molecule agonists of the androgen receptor (AR) signaling pathway in the presence of an antagonist - cell viability counter screen (AID 1259379); further: nearly all actives have a fitted effect of over 25% in size; further: potency means the concentration at half of the fitted maximal effect
# Method in brief: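 MDA-kb2 viability measured by CellTiter-Fluor fluorescence in the same wells as the luciferase signal; nilutamide 3.0uM final; 15-point compound titration; 16 hr at 37C.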
# [11] = qHTS assay to identify small molecule antagonists of the estrogen receptor beta (ER-beta) signaling pathway - cell viability counter screen (AID 1259382); further: nearly all actives have a fitted effect of over 55% in size; further: potency means the concentration at half of the fitted maximal effect
# Method in brief: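 Readout: luminescence, CellTiter-Glo, same wells as bla assay. System: ER-beta-UAS-bla GripTite HEK293T, 2% charcoal-stripped FBS. Exposure: compounds plus 1nM 17-beta-estradiol, 16 hr, 37C.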
# [12] = molecular target: Estrogen receptor (Homo sapiens) (UniProt P03372); assay: qHTS assay to identify small molecule agonists of the estrogen receptor alpha (ER-alpha) signaling pathway in the presence of an antagonist (AID 1259383; calls by dose curve; further: top concentration of the series differs between compounds; nearly all actives have a fitted effect of over 15% in size)
# Method in brief: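 Quantitative HTS confirmation: compounds titrated at 15 concentrations onto estrogen-deprived VM7Luc4E2 cells carrying a four-ERE luciferase construct, with ICI-182,780 present at 10.0nM final. Signal is luminescence after 22hr exposure.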
# [13] = qHTS assay to identify small molecule agonists or antagonists of the thyroid stimulating hormone receptor (TSHR) signaling pathway - wild type cell line counter screen (AID 1259384; calls by dose curve)
# Method in brief: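 Wild-type Hek293 cells, 800/well, 18 h at 37C, then compound with Ro20-1724 for 30 min RT. cAMP by HTRF (cAMP-d2/anti-cAMP cryptate), 1 h RT, fluorescence read. 15 concentrations, triplicates.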
# [14] = qHTS assay to identify small molecule HDAC inhibitors (AID 1259364); further: potency means the concentration at half of the fitted maximal effect;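 further: wild-type HCT-116 cells with endogenous class I/II HDAC activity; nearly all actives have a fitted effect of over 45% in size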
# Method in brief: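 Screening used wild-type human colon HCT-116 cells incubated overnight, dosed with compounds for 2 hours, and assayed with a homogeneous luminogenic HDAC I/II reagent for 30 minutes at room temperature.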
# [15] = molecular target: Estrogen receptor beta (Homo sapiens) (UniProt Q92731); assay: qHTS assay to identify small molecule agonists of the estrogen receptor beta (ER-beta) signaling pathway (AID 1259377; active means well fitted activation curve with a large enough effect in the signal ratio in the repeat runs, not every such curve was filed as active; the % refers to the signal ratio)
# Chain of Estrogen receptor beta (Homo sapiens) (Q92731 whole entry, looked up): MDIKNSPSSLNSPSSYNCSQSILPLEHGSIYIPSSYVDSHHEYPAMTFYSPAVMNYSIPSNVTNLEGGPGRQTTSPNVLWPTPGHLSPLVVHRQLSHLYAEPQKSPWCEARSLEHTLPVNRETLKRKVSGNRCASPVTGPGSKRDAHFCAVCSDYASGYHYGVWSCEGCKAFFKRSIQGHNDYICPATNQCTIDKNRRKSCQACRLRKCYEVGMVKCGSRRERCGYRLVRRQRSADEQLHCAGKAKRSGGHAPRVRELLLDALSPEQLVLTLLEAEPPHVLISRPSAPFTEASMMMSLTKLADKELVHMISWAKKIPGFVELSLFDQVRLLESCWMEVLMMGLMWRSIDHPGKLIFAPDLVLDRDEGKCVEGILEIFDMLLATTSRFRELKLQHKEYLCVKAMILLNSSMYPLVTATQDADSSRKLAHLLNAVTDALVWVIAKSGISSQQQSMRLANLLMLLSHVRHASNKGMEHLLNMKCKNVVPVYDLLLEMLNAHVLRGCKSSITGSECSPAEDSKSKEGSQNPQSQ
# Method in brief: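 In HEK293T cells bearing a UAS-beta-lactamase reporter under ER-beta control, DMSO-delivered compounds were incubated for 16 hr at 37C. Activity was detected as fluorescence 2 hours after LiveBLAzer B/G FRET substrate addition.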
# [16] = molecular target: Estrogen receptor beta (Homo sapiens) (UniProt Q92731); assay: qHTS assay to identify small molecule antagonists of the estrogen receptor beta (ER-beta) signaling pathway (AID 1259378; active means well fitted inhibition curve with a large enough effect in the signal ratio in the repeat runs, not every such curve was filed as active; the % refers to the signal ratio; further: potency means the concentration at half of the fitted maximal effect)
# Method in brief: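 ER-beta-UAS-bla HEK293T cells in 2% charcoal-stripped FBS medium treated with compound plus 1nM final 17-beta-estradiol for 16 hr at 37C. Beta-lactamase reporter read by FRET substrate fluorescence after 2 hours at room temperature.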
# [17] = molecular target: Thyrotropin receptor (Homo sapiens) (UniProt P16473); assay: qHTS assay to identify small molecule antagonists of the thyroid stimulating hormone receptor (TSHR) signaling pathway (AID 1259385; calls by dose curve; further: nearly all actives have a fitted effect of over 20% in size; further: potency means the concentration at half of the fitted maximal effect)
# Chain of Thyrotropin receptor (Homo sapiens) (P16473 whole entry, looked up): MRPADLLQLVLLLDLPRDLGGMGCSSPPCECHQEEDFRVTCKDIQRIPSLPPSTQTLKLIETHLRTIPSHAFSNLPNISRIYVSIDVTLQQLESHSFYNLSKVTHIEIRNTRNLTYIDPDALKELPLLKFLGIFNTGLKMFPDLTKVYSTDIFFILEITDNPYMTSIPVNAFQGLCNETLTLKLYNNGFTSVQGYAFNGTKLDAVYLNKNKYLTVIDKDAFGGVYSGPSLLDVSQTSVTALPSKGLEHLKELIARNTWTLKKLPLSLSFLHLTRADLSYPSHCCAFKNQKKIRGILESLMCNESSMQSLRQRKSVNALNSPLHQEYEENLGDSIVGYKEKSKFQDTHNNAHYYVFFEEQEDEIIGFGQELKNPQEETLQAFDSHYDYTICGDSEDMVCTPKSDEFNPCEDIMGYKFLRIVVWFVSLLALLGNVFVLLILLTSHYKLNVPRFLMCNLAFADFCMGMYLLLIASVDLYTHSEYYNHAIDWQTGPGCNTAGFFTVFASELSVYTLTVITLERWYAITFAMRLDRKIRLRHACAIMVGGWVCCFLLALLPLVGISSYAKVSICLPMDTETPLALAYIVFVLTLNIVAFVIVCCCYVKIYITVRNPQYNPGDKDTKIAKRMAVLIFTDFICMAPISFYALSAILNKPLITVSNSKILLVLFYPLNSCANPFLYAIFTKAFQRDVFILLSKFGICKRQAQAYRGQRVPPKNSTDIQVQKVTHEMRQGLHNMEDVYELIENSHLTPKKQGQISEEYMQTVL
# Method in brief: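 TSHR-HEK293 cells (800/well) plated 18 h, then compounds with Ro20-1724 and TSH at 1.5 ng/mL final, 30 min at room temperature. cAMP quantified by HTRF (cAMP-d2/anti-cAMP-cryptate, 1 h); 15 concentrations in triplicate.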
# [18] = qHTS assay to identify small molecule agonists of the estrogen receptor beta (ER-beta) signaling pathway - cell viability counter screen (AID 1259380); further: nearly all actives have a fitted effect of over 30% in size; further: potency means the concentration at half of the fitted maximal effect
# Method in brief: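 Measured: luminescence from CellTiter-Glo after 30 min at room temperature, added to wells already read for the LiveBLAzer FRET reporter (2 hr substrate); ER-beta-UAS-bla HEK293T cells had 16 hr compound treatment at 37C, 5% CO2.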
# [19] = molecular target: Androgen receptor (Homo sapiens) (UniProt P10275); assay: qHTS assay to identify small molecule agonists of the androgen receptor (AR) signaling pathway in the presence of an antagonist (AID 1259381; calls by dose curve; further: nearly all actives have a fitted effect of over 15% in size)
# Method in brief: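 Luminescent ONE-Glo read, 30min at room temperature, follows 16hr compound exposure (15 concentrations) of MDA-kb2 cells at 37C, 0% CO2, with nilutamide added at 3.0uM final.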
# [20] = qHTS assay to identify small molecule HDAC inhibitors - cell viability counter screen (AID 1259365); further: series mostly up to about 92 µM; nearly all actives have a fitted effect of over 50% in size
# Method in brief: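 Following a 2hr exposure of overnight-plated wild-type HCT-116 cells to DMSO-delivered compounds, CellTiter-Glo was added and luminescence recorded after 30min at room temperature.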
Compound,Potency [1],Potency [2],Potency [3],Potency [4],Potency [5],Potency [6],Potency [7],Potency [8],Potency [9],Potency [10],Potency [11],Potency [12],outcome [13],Potency [14],Potency [15],Potency [16],Potency [17],Potency [18],Potency [19],Potency [20]
Cc1cc(O)c2ccccc2c1O,29.8 µM (active),18.8 µM (active),11.9 µM (active),13.3 µM (active),inactive,5.31 µM (active),13.3 µM (active),inactive,13300 nM (active),26.6 µM (active),23.7 µM (active),inactive,inactive,,,,,,,
O=C(N/N=C/c1ccccc1O)c1ccncc1,inactive,inactive,,9.44 µM (active),inactive,inactive,inactive,inactive,473 nM (active),inactive,inactive,inactive,inactive,23.7 µM (active),inactive,2.11 µM (active),inactive,,,
C=CC(=O)OCC(CO)(COC(=O)C=C)COC(=O)C=C,15.4 µM (active) and 48.6 µM (active),10.9 µM (active) and 27.3 µM (active),5.46 µM (active) and 12.2 µM (active),13.7 µM (active),,4.34 µM (active) and 10.9 µM (active),3.87 µM (active) and 8.63 µM (active),inactive,1.54 µM (active) and 3.86 µM (active),19.4 µM (active) and 24.3 µM (active),19.4 µM (active) and 19.3 µM (active),inactive,inactive,inactive,,,inactive,13.7 µM (active) and 19.3 µM (active),inactive,
Oc1c(Cl)cc(Cl)c2cccnc12,inactive,inactive,,18.8 µM (active),inactive,4.22 µM (active),,inactive,,,11.9 µM (active),inactive,inactive,inactive,,,inactive,4.73 µM (active),,inactive
Clc1ccc2nsnc2c1NC1=NCCN1,inactive,inactive,,inactive,inactive,inactive,inactive,inactive,inactive,inactive,inactive,inactive,inactive,inactive,inactive,inactive,inactive,inactive,,inactive
COC(=O)C1=C(C)NC(C)=C(C(=O)OCCc2ccc(N3CCN(C(c4ccccc4)c4ccccc4)CC3)cc2)C1c1cccc([N+](=O)[O-])c1 (configuration not stated),inactive,inactive,inactive,inactive,,inactive,inactive,inactive,inactive,inactive,inactive,inactive,,inactive,,,,,,inactive
CC[C@@]1(O)C(=O)OCc2c1cc1n(c2=O)Cc2c-1nc1ccccc1c2/C=N/OC(C)(C)C,inactive,inactive,0.133 µM (active),0.188 µM (active),,,inactive,inactive,66.8 nM (active),,inactive,inactive,inactive,inactive,,,11.9 µM (active),,inactive,

# From PubChem BioAssay (Tox21)
